Source: PubChem BioAssay AID1159580 (chemical genetic matrix, 2015)
Values joined by “and” are separate entries in the source; they are usually repeats but may differ in a detail not shown here. Equal entries are not always repeated. The campaign covered roughly 5,500 compounds. About 2,000 (36%) were called active. Not shown: some 18% with an inconclusive outcome. Cut-off read from the data, not from the text of the source: active = normalized growth mostly below about 0.91 (no sharp cut-off); inconclusive = no clear call, values can overlap the other calls; inactive = mostly above about 0.92. The list shows a part of the results.

Assay: chemical genetic growth profiling, strain panel (AID 1159580);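 note: tested at 20 µM; growth read once vehicle control cultures reached saturation at 30 °C; 1 = growth at the plate median or of vehicle wells; lower values mean less growth of the strain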
Conditions: S. cerevisiae deletion strains, growth OD

Measured: normalized growth

CC1=C(/C=C/C(C)=C/C=C/C(C)=C/CO)C(C)(C)CCC1
inactive: locus YAL013W, strain DEP1, stronger effect = lower value 1 | locus YAL021C, strain ccr4, stronger effect = lower value 1.05 | locus YAL026C, strain drs2, stronger effect = lower value 1.03 | locus YAL030W, strain snc1, stronger effect = lower value 0.995 | locus YBL061C, strain skt5, stronger effect = lower value 1.02 | locus YBR009C, strain hhf1, stronger effect = lower value 0.961 | locus YBR021W, strain FUR4, stronger effect = lower value 1.01 | locus YBR023C, strain chs3, stronger effect = lower value 1.01 | locus YBR171W, strain sec66, stronger effect = lower value 1.01 | locus YBR229C, strain ROT2, stronger effect = lower value 0.969 | locus YBR231C, strain swc5, stronger effect = lower value 0.983 | locus YBR279W, strain paf1, stronger effect = lower value 1 | locus YCL011C, strain gbp2, stronger effect = lower value 1.04 | locus YCL016C, strain dcc1, stronger effect = lower value 1.04 | locus YCL029C, strain bik1, stronger effect = lower value 1 | locus YCL061C, strain MRC1, stronger effect = lower value 1.01 | locus YCL069W, strain vba3, stronger effect = lower value 1.01 | locus YCR088W, strain abp1, stronger effect = lower value 1.03 | locus YDL005C, strain med2, stronger effect = lower value 1.02 | locus YDL035C, strain GPR1, stronger effect = lower value 0.982 | locus YDL040C, strain nat1, stronger effect = lower value 0.998 | locus YDL074C, strain BRE1, stronger effect = lower value 0.938 | locus YDL101C, strain DUN1, stronger effect = lower value 0.977 | locus YDL134C, strain PPH21, stronger effect = lower value 1.02 | locus YDL185W, strain tfp1, stronger effect = lower value 0.997 | locus YDL192W, strain arf1, stronger effect = lower value 1 | locus YDR001C, strain nth1, stronger effect = lower value 1.01 | locus YDR069C, strain doa4, stronger effect = lower value 1.04 | locus YDR101C, strain arx1, stronger effect = lower value 0.993 | locus YDR137W, strain rgp1, stronger effect = lower value 1.03 | locus YDR150W, strain NUM1, stronger effect = lower value 1 | locus YDR159W, strain sac3, stronger effect = lower value 0.968 | locus YDR162C, strain NBP2, stronger effect = lower value 0.993 | locus YDR195W, strain ref2 0.988 | locus YDR297W, strain sur2, stronger effect = lower value 1 | locus YDR318W, strain mcm21, stronger effect = lower value 1 | locus YDR334W, strain swr1, stronger effect = lower value 1.02 | locus YDR335W, strain msn5, stronger effect = lower value 1.02 | locus YDR388W, stronger effect = lower value 1 | locus YDR392W, strain spt3, stronger effect = lower value 0.965 | locus YDR502C, strain sam2, stronger effect = lower value 1 | locus YEL003W, strain gim4, stronger effect = lower value 1 | locus YEL037C, strain rad23, stronger effect = lower value 1 | locus YEL061C, strain CIN8 (second series), stronger effect = lower value 1.01 | locus YEL061C, strain CIN8, stronger effect = lower value 0.992 | locus YER015W, strain faa2, stronger effect = lower value 1.01 | locus YER016W, strain bim1, stronger effect = lower value 1.06 | locus YER110C, stronger effect = lower value 0.999 | locus YER111C, strain swi4, stronger effect = lower value 1 | locus YER155C, strain BEM2 (second series), stronger effect = lower value 1.07 | locus YER155C, strain BEM2, stronger effect = lower value 1.01 | locus YER167W, strain BCK2, stronger effect = lower value 1 | locus YFR010W, strain ubp6, stronger effect = lower value 0.988 | locus YGL078C, strain dbp3, stronger effect = lower value 1.01 | locus YGL086W, strain mad1, stronger effect = lower value 0.983 | locus YGL167C, strain pmr1, stronger effect = lower value 1.01 | locus YGL173C, strain kem1, stronger effect = lower value 0.971 | locus YGL227W, strain vid30, stronger effect = lower value 1 | locus YGL240W, strain doc1, stronger effect = lower value 1.01 | locus YGL248W, strain PDE1, stronger effect = lower value 0.965 | locus YGL253W, strain hxk2, stronger effect = lower value 0.993 | locus YGR078C, strain PAC10, stronger effect = lower value 0.967 | locus YGR135W, strain pre9, stronger effect = lower value 1 | locus YGR252W, strain gcn5, stronger effect = lower value 0.985 | locus YHR013C, strain ard1, stronger effect = lower value 1.04 | locus YHR027C, strain rpn1, stronger effect = lower value 1.01 | locus YHR030C, strain SLT2, stronger effect = lower value 1.01 and 0.999 | locus YHR079C, strain IRE1 (second series), stronger effect = lower value 1.01 | locus YHR079C, strain IRE1, stronger effect = lower value 1.04 | locus YHR094C, strain hxt1, stronger effect = lower value 1.01 | locus YHR129C, strain ARP1, stronger effect = lower value 1.01 | locus YHR142W, strain chs7, stronger effect = lower value 1 | locus YHR200W, strain rpn10, stronger effect = lower value 1 | locus YIL066C, strain RNR3, stronger effect = lower value 0.964 | locus YIL073C, strain SPO22, stronger effect = lower value 1.01 | locus YIL125W, strain kgd1, stronger effect = lower value 0.995 | locus YIR030C, strain dcg1, stronger effect = lower value 0.998 | locus YJL092W, strain hpr5, stronger effect = lower value 1 | locus YJL095W, strain BCK1 (second series), stronger effect = lower value 1 | locus YJL095W, strain BCK1, stronger effect = lower value 0.924 and 1.01 | locus YJL115W, strain asf1, stronger effect = lower value 1.01 | locus YJL129C, strain trk1, stronger effect = lower value 0.985 | locus YJL134W, strain LCB3, stronger effect = lower value 1.01 | locus YJL154C, strain vps35, stronger effect = lower value 1.02 | locus YJL164C, strain tpk1, stronger effect = lower value 0.993 | locus YJL166W, strain qcr8, stronger effect = lower value 0.967 | locus YJL168C, strain set2, stronger effect = lower value 0.997 | locus YJL187C, strain SWE1 (second series), stronger effect = lower value 0.96
